{
  "source": "PubChem BioAssay (NCATS)",
  "note": "Records with an inconclusive call do not appear. Entries that show only a call come without a potency. Calls of active or inactive are those of the source. Calls come from the whole dose curve; as a rule, active = well fitted inhibition curve with a large enough effect; inconclusive = small, poorly fitted or top-dose-only effect; inactive = no such curve, though single readings can be large or run the other way. Potency is the fitted concentration of half-maximal effect.",
  "data": [
    {"target": "Retinaldehyde dehydrogenase 3 (Homo sapiens) (UniProt P47895)", "test": "qHTS for Inhibitors of the Aldehyde Dehydrogenase Family (ALDH1A3) Confirmatory screens (AID 2061311); note: nearly all actives have a fitted effect of over 60% in size", "conditions": "ALDH inhibition qHTS; series mostly up to 46 µM", "values": [
      {"smiles": "COc1ccc(-c2ccccc2C(=O)NCc2ccccn2)nn1", "Potency": "inactive"},
      {"smiles": "CCOc1ccc(S(=O)(=O)NCc2nc3cccnc3n2Cc2ccccc2OC)cc1", "Potency": "15.8 µM (active)"},
      {"smiles": "O=C1Cc2cc(S(=O)(=O)N3CCN(c4ccccc4)CC3)ccc2N1", "Potency": "inactive"},
      {"smiles": "O=C(CCS(=O)(=O)c1cccc2nonc12)Nc1ccc(F)cc1F", "Potency": "inactive"},
      {"smiles": "COc1cc(F)ccc1-c1cnc2n[nH]c(-c3sccc3C)c2n1", "Potency": "inactive"},
      {"smiles": "O=C(CCc1ccccc1)Nc1ccc([C@@H](O)[C@H]2COCC(=O)N2Cc2ccncc2)cc1", "Potency": "inactive"},
      {"smiles": "O=C(CSc1nc2c(cnn2-c2ccc(F)cc2)c(=O)[nH]1)Nc1ccc(Br)cc1", "Potency": "inactive"},
      {"smiles": "Cc1cc(C)n2nc(SCC(=O)Nc3ccccc3C)nc2n1", "Potency": "inactive"},
      {"smiles": "O=C(CSc1nc(-c2ccco2)nc2cc(=O)[nH]n12)Nc1ccccc1Cl", "Potency": "inactive"},
      {"smiles": "O=[S+]([O-])(c1ccccc1)c1nnn2c1nc(N1CCC(F)CC1)c1ccccc12", "Potency": "inactive"},
      {"smiles": "COc1ccc(-c2nnc3ccc(NCCc4ccccc4)nn23)nc1", "Potency": "20 µM (active)"},
      {"smiles": "COc1ccc(N2CCN(C(=O)CS(=O)(=O)c3cccc4nsnc34)CC2)cc1", "Potency": "inactive"},
      {"smiles": "Cn1ccc(Nc2ccc3nnc(-c4ccccn4)n3n2)n1", "Potency": "inactive"},
      {"smiles": "Cn1cc(-c2cnc(Nc3ccncc3)c3c2CCO3)cn1", "Potency": "inactive"},
      {"smiles": "O=C(C#Cc1ccccc1)NC1CCCc2c1cnn2-c1ccc(F)cc1F", "note": "(stereo not drawn)", "Potency": "inactive"},
      {"smiles": "COc1cccc(-c2nccc3c(=O)cc(N4CCOCC4)oc23)c1", "Potency": "inactive"},
      {"smiles": "CN(Cc1ccc(-c2ccccc2)cc1)CC1CCCCC1", "Potency": "35.5 µM (active)"},
      {"smiles": "CC[C@H]1CN(C(=O)Nc2cccc(OC)c2)CC[C@H]1CC(=O)NCc1ccccc1", "Potency": "inactive"},
      {"smiles": "COc1ccc(CC(=O)Nc2ccc([C@H]3OCC(=O)N(Cc4ccccc4)[C@@H]3CO)cc2)cc1", "Potency": "inactive"},
      {"smiles": "O=S(=O)(c1ccccc1)c1nnn2c1nc(NC1CCCC1)c1ccccc12", "Potency": "inactive"},
      {"smiles": "COc1ccc(OC)c(-c2cc(-c3cccs3)nc3c(C)noc23)c1", "Potency": "12.6 µM (active)"},
      {"smiles": "O=C(NCc1ccc(F)cc1)c1nc(-c2ccc(Cl)nc2)c2cnccn12", "Potency": "inactive"},
      {"smiles": "COc1ccc(C(=O)NCc2nnc3ccc(-c4ccccc4)nn23)c(C)c1", "Potency": "inactive"}
    ]}
  ]
}
